Source: PubChem BioAssay (EPA / NIEHS)
Results filed as inconclusive are left out. Activity calls are given as the source filed them. The calls were made as follows, unless noted: active = hit-call score of the fitted dose curve at least 0.9, where 1 is the maximum; inactive = score below 0.9.

How the values were obtained:
[1] = TOX21_TRB_BLA_Antagonist_Followup_viability: Viability Assessment in the Tox21 Thyroid Hormone Receptor beta Antagonism Beta-lactamase (BLA) Follow-Up Assay (AID 2283961; active = hit-call score of the fitted dose curve at least 0.9, where 1 is the maximum)
Outline: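 TRβ-bla HEK293T (human TRβ LBD fused to GAL4 DBD), 3,000 cells/well, 2% charcoal-stripped FBS, phenol red-free medium; 18 h compound exposure, 37C; CellTiter-Glo 30 min RT; luminescence, loss-of-signal readout.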

[2] = target: THRB (gene 7068) (UniProt P10828); assay: TOX21_TRB_COA_Antagonist_Followup_ratio: Tox21 Thyroid Hormone Receptor beta Antagonism through Coactivator Recruitment Follow-Up Assay, Ratio (AID 2283967; active = hit-call score of the fitted dose curve at least 0.9, where 1 is the maximum)
Chain of THRB (gene 7068) (P10828 whole entry, looked up, the tested form may be a part): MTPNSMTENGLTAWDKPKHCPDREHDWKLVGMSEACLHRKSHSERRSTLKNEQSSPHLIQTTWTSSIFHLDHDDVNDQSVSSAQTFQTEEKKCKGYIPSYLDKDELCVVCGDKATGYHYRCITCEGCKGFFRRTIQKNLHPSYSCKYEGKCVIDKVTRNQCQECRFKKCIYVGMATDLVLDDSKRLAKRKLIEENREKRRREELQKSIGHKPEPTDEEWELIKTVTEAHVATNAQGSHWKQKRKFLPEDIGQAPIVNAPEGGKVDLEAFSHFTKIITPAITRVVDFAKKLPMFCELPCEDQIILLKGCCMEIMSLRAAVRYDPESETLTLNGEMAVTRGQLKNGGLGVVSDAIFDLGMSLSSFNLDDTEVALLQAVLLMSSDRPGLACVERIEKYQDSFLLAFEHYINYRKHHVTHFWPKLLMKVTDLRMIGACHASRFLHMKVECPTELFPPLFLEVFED
Outline: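 Cell-free TR-FRET: GST-TRb LBD (5.0 nM) with fluorescein-SRC-2 peptide (200 nM) and Tb anti-GST antibody (2 nM), 0.10% BSA. 520:495 nm emission ratio normalized to DMSO (0%) and T3 (100%).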

[3] = target: Retinoic acid receptor RXR-alpha (Homo sapiens) (UniProt P19793); assay: TOX21_TR_RXR_BLA_Antagonist_Followup_ratio: Tox21 Thyroid Hormone Receptor beta Retinoid X Receptor alpha (RXRa) Antagonism Beta-lactamase (BLA) Follow-Up Assay, Ratio (AID 2283972; active = hit-call score of the fitted dose curve at least 0.9, where 1 is the maximum)
Chain of Retinoic acid receptor RXR-alpha (Homo sapiens) (P19793 whole entry, looked up): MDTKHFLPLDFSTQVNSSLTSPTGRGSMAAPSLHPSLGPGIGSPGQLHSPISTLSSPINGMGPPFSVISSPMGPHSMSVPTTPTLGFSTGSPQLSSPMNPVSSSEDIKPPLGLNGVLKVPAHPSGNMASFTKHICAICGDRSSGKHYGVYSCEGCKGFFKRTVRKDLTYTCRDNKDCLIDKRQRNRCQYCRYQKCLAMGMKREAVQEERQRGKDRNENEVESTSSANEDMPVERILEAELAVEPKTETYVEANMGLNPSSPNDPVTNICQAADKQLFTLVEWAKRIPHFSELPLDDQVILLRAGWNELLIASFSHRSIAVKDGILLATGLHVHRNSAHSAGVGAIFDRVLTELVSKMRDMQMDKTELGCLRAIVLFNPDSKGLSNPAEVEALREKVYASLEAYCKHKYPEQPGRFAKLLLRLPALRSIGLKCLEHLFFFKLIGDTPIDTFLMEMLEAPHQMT
Outline: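 HEK293T RXRa-bla, 2% charcoal-stripped FBS medium, 16 h compound exposure at 37C, qHTS 11 conc x3. CCF4 FRET ratio ch2/ch1 (460:530), DMSO = baseline, loss-of-signal fit.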

[4] = TOX21_TR_RXR_BLA_Antagonist_Followup_viability: Viability Assessment in the Tox21 Thyroid Hormone Receptor beta Retinoid X Receptor alpha (RXRa) Antagonism Beta-lactamase (BLA) Follow-Up Assay (AID 2283979; active = hit-call score of the fitted dose curve at least 0.9, where 1 is the maximum)
Outline: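 RXRa-bla HEK293T cells (2,500/well, phenol red-free DMEM, 2% charcoal-stripped FBS) were attached 5 h, then exposed to compounds at 11 concentrations in triplicate for 16 h at 37C. Viability measured by CellTiter-Glo ATP luminescence, bidirectional fitting versus DMSO.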

[5] = CCTE_Harrill_HTTr_Viability_MCF7: CCTE's 6-hour Cell Viability Assessment for the High-Throughput Transcriptomics (HTTr) Platform, in MCF-7 cells cultured in DMEM + 10% fetal bovine serum, Harrill Lab (AID 2284010)
Outline: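 MCF-7 cells in DMEM + 10% FBS, 384-well, exposed 6 h to an eight-point dilution series. Membrane integrity scored by high-content imaging of propidium iodide exclusion; bidirectional fit versus DMSO.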

[6] = CCTE_Harrill_HTTr_Apoptosis_MCF7: CCTE's 6-hour Apoptosis Assessment for the High-Throughput Transcriptomics (HTTr) Platform, in MCF-7 cells cultured in DMEM + 10% fetal bovine serum, Harrill Lab (AID 2284011)
Outline: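 MCF-7 (DMEM + 10% FBS), 384-well; 8-pt dilution series, 6 h chemical exposure; caspase-3/7 activation via CellEvent Caspase 3/7 Green, HCI; bidirectional fit vs DMSO.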

[7] = CCTE_Harrill_HTTr_CellCount_MCF7: CCTE's Cell Proliferation Assessment for the High-Throughput Transcriptomics (HTTr) Platform, Harrill Lab (AID 2284012; active = hit-call score of the fitted dose curve at least 0.9, where 1 is the maximum;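 also: cells exposed to compound for six hours; intended direction is loss of nuclei count meaning fewer cells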)
Outline: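 MCF7 cells exposed 6 hours to an eight-point dilution series; Hoechst-stained nuclei counted by high-content imaging. Bidirectional curve fitting against DMSO baseline.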

[8] = CCTE_Shafer_MEA_acute_spike_number: CCTE's Neural Acute Assay for Total Number of Spikes, Shafer Lab (AID 2284008);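 as to AC50: curve fitted for decrease in spike count so AC50 reflects inhibitors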
Outline: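 Read-out is the total spike count over 40 min, expressed as percent change from each well's own pre-treatment baseline and fitted in the loss direction against DMSO. Rat cortical neurons were exposed at 0.03-40 uM on DIV 13 or 15.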

[9] = CCTE_Shafer_MEA_acute_firing_rate_mean: CCTE's Neural Acute Assay for Mean Firing Rate, Shafer Lab (AID 2284009);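 also: analyzed for loss of signal so actives lower firing rate relative to DMSO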
Outline: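 Rat primary cortical neurons on 48-well MEA plates, dosed at 0.03-40 uM on DIV 13 or 15; 40 min spontaneous activity recorded at 37 C before and after compound. Spike rate per electrode averaged per well, expressed as percent change from baseline.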

[10] = CCTE_Shafer_MEA_acute_burst_number: CCTE's Neural Acute Assay for Single-Electrode Bursts, Shafer Lab (AID 2284013)
Outline: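 Primary rat cortical neurons on 16-electrode MEA wells, treated on DIV 13 or 15 with compound at 0.03-40 uM. Single-electrode burst count from 40-min recordings at 37 C before and after exposure; percent change from baseline per well, DMSO negative control.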

[11] = CCTE_Shafer_MEA_acute_per_burst_spike_number_mean: CCTE's Neural Acute Assay for Average Number of Spikes Per Burst, Shafer Lab (AID 2284015);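 also: hits are decreases in mean spikes per burst versus baseline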
Outline: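 Read-out: percent change in mean spikes per burst, each well's post-exposure 40-min recording versus its own 40-min baseline. Rat cortical cultures, DIV 13 or 15, compounds 0.03-40 uM; DMSO is negative control, loss-of-signal fitting.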

[12] = CCTE_Shafer_MEA_acute_interburst_interval_mean: CCTE's Neural Acute Assay for Mean Interburst Interval, Shafer Lab (AID 2284016);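 also: percent change of mean interburst interval versus each well's own pre-dose baseline; curves fitted for decrease in interburst interval relative to DMSO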
Outline: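 Rat cortical cultures, DIV 13/15; 20 min equilibration, 40 min baseline, compound 0.03-40 uM, 40 min re-recording, 37 C. Spikes detected at 8x rms noise (300-5000 Hz band-pass). Endpoint: % change in interburst interval, fitted in loss direction vs DMSO.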

Oc1c(Cl)cc(Cl)c(Cl)c1Cc1c(O)c(Cl)cc(Cl)c1Cl
AC50 [1]: 8.64 µM (active) | outcome [2]: inactive | outcome [3]: inactive | AC50 [4]: 33.3 µM (active)

CC(C)(CO)[C@@H](O)C(=O)NCCC(=O)O
outcome [5]: inactive | outcome [6]: inactive

CCCC(=O)OCCc1ccccc1
outcome [5]: inactive | outcome [6]: inactive

O=C(O)c1cccnc1C(=O)O
outcome [5]: inactive | outcome [6]: inactive | outcome [7]: inactive

ON=C1CCCCC1
outcome [5]: inactive | outcome [6]: inactive | outcome [7]: inactive

Clc1ccc(C(c2ccccc2Cl)C(Cl)Cl)cc1 (centres undefined)
outcome [5]: inactive | outcome [6]: inactive

O=CCc1ccccc1
outcome [5]: inactive

C1=CC2C3C=CC(C3)C2C1 (centres undefined)
outcome [5]: inactive

CC(C)NCC(O)COc1ccc(CC(N)=O)cc1 (centres undefined)
outcome [5]: inactive

CCCCCCCCCC(=O)OC
outcome [5]: inactive | outcome [6]: inactive

Nc1ccccc1[N+](=O)[O-]
outcome [5]: inactive

O=C(c1ccccc1)C(O)c1ccccc1 (centres undefined)
outcome [5]: inactive | outcome [6]: inactive | outcome [7]: inactive

CC1=CC[C@@]23C[C@@H]1C(C)(C)[C@@H]2CC[C@H]3C
outcome [5]: inactive | outcome [6]: inactive

CN(C)CCOC(C)(c1ccccc1)c1ccccn1 (centres undefined)
outcome [5]: inactive | outcome [6]: inactive

CCCCC1(COC(=O)CCC(=O)O)C(=O)N(c2ccccc2)N(c2ccccc2)C1=O
outcome [5]: inactive

Cc1ncc([N+](=O)[O-])n1CCO
outcome [5]: inactive

C=CCOC(=O)CCCCCC
outcome [5]: inactive

CC1(C)CCC[C@]2(C)[C@H]3CCO[C@]3(C)CC[C@@H]12
outcome [8]: inactive | outcome [9]: inactive | outcome [10]: inactive | outcome [11]: inactive | outcome [12]: inactive

CN(C)C(=S)SC(=S)N(C)C
outcome [8]: inactive | outcome [9]: inactive | outcome [10]: inactive | outcome [11]: inactive | outcome [12]: inactive

Cc1ccc(N)c(S(=O)(=O)O)c1
outcome [5]: inactive

C[C@H]1C[C@@H](O)CC(C)(C)C1
outcome [5]: inactive | outcome [6]: inactive | outcome [7]: inactive

CC1(C)C2=CCCC(C)(C)[C@]23CC[C@H]1C3
outcome [5]: inactive | outcome [6]: inactive

CCC1(c2ccccc2)C(=O)NCNC1=O
outcome [5]: inactive | outcome [6]: inactive

Clc1cc(Cl)c(-c2c(Cl)c(Cl)cc(Cl)c2Cl)cc1Cl
outcome [5]: inactive

C[C@@H]1CCN(C(=O)[C@H](CCCN=C(N)N)NS(=O)(=O)c2cccc3c2NC[C@H](C)C3)[C@@H](C(=O)O)C1
outcome [5]: inactive

CCCN(CCC)S(=O)(=O)c1ccc(C(=O)O)cc1
outcome [5]: inactive | outcome [6]: inactive

CC(C)(C)c1ccc(C(=O)O)cc1
outcome [5]: inactive

CCOC(=O)c1ccc(N)cc1
outcome [5]: inactive | outcome [6]: inactive

CCCCCCC(CO)CCCC (centres undefined)
AC50 [8]: 5.36 µM (active) | AC50 [9]: 5.36 µM (active) | outcome [10]: inactive | outcome [11]: inactive | AC50 [12]: 15 µM (active)

OCC#CCO
outcome [5]: inactive | outcome [6]: inactive

CN(c1nccc(=O)[nH]1)C1CCN(c2nc3ccccc3n2Cc2ccc(F)cc2)CC1
outcome [5]: inactive | outcome [6]: inactive

OC[C@H]1O[C@@H](Oc2ccc(O)cc2)[C@H](O)[C@@H](O)[C@@H]1O
outcome [5]: inactive | outcome [6]: inactive

C=C(C)[C@H]1CC=C(C)C(=O)C1
outcome [5]: inactive | outcome [6]: inactive | outcome [7]: inactive

CS(C)=O
outcome [5]: inactive

CS(=O)(=O)c1ccc(C2=C(c3ccccc3)C(=O)OC2)cc1
outcome [5]: inactive | outcome [6]: inactive

O=CN1CCOCC1
outcome [8]: inactive | outcome [9]: inactive | outcome [10]: inactive | outcome [11]: inactive | outcome [12]: inactive

CS(=O)(=O)c1ccc(Cl)cc1
outcome [5]: inactive | outcome [6]: inactive | outcome [7]: inactive

CCCC1O[C@@H]2C[C@H]3[C@@H]4CCC5=CC(=O)C=C[C@]5(C)[C@H]4[C@@H](O)C[C@]3(C)[C@]2(C(=O)CO)O1 (some centres undefined)
outcome [5]: inactive | outcome [6]: inactive
